In the library only some 0.31% were active in any assay of this set; here they are far more common.
TRPML1 blocker: human mucolipin-1 channel inhibition; TRPML1-inducible cells, Ca2+ dye fluorescence, FDSS; active compounds read low; inhibition of EC80 agonist-evoked calcium signal; activity change, negative = inhibition, % (test concentration not listed); 0.02% of 390,000 active; AID 624415; in the data active means activity change below about -50%; inconclusive means between about -30% and that limit;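 further: stimulus is agonist 54-4 at its EC80 concentration; on the % scale 0 is the no-effect control and ±100 the full control effect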
Target sequence (Q9GZU1 whole entry, looked up): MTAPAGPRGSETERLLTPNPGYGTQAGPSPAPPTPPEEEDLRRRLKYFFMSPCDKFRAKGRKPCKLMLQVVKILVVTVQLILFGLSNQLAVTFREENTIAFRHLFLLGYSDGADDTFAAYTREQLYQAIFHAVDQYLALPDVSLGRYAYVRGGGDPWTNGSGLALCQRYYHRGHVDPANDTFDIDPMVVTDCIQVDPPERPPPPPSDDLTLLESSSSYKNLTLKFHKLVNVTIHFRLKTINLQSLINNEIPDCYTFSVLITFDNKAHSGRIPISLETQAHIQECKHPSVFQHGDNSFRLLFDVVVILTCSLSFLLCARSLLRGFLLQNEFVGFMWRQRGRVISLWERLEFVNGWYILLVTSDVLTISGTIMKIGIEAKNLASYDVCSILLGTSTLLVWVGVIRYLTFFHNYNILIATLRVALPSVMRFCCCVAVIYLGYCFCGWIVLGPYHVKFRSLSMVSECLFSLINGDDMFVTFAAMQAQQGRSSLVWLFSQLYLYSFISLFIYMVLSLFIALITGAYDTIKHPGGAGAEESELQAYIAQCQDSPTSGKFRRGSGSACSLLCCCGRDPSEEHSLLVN
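Tet-induced TRPML1-DL cells loaded with Ca8 no-wash calcium dye were read kinetically on FDSS. Compound addition was followed by EC80 agonist 54-4 (4 uM final); inhibition was read over 110 s.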
TRPV1 PAM: human TRPV1 potentiation | Q8NER1 | TRPV1-expressing cells, Fluo-8 calcium influx, capsaicin EC20 potentiation | potentiation, % at 8.33 µM | 0.02% of 320,000 active; in the data active means potentiation above about 80%; inconclusive means between about 30% and that limit; further: 0% is about no effect
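Fluo-8 calcium influx in TRPV1-expressing cells, kinetic read (ex 480/em 520 nm). Compound added and read 3 min for agonist activity, followed by capsaicin at EC20 final and 2 min further read for enhancement.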
TRPML1 agonist: agonists of human TRPML1 channel; Q9GZU1; TRPML1-expressing cells, Ca2+ dye fluorescence, FDSS; activation, % (test concentration not listed); 0.12% of 410,000 active; AID 624414; in the data active means activation above about 50%; inconclusive means mostly about 30% to 49%; further: 0% is about no effect
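Tetracycline-induced TRPML1-DL cells are seeded and incubated overnight before loading with a no-wash Ca2+ dye and quencher. Agonist activity is taken from the 110 s fluorescence read following compound pin-transfer on an FDSS, before EC80 54-4 challenge.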
TRPV1 agonist: activates the human vanilloid receptor TRPV1 | Q8NER1 | TRPV1-expressing cells, Fluo-8 calcium influx, agonist mode | 0.19% of 320,000 active | activation, % at 8.33 µM; in the data active means activation above about 80%; inconclusive means between about 30% and that limit; further: 0% is about no effect
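Cells expressing TRPV1 were dye-loaded with Fluo-8 and read kinetically: 10 s baseline, 3 min after compound (agonist portion), then 2 min after EC20 capsaicin (allosteric enhancer portion). Calcium-bound dye fluorescence at 480/520 nm.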
Active calls of the source: *; ? = inconclusive; nt = not tested or not shown.

SMILES	TRPML1 blocker	TRPV1 PAM	TRPML1 agonist	TRPV1 agonist
COc1ccc(NC(=O)CSC2=Nc3ccccc3C3=NC(CC(=O)NCc4ccco4)C(=O)N23)cc1 (centres undefined)	7	nt	0	nt
CCc1ccc(CNC(=O)Cn2nc(C)n3c(cc4cc(C)ccc43)c2=O)cc1	18	nt	0	nt
CN1N/C(=C\c2ccccc2)N=C2C(=O)N(C)C(=O)N=C21	nt	nt	0	nt
O=C(Cc1cccs1)Nc1nc2c(ccc3ccccc32)s1	-1	-5	0	81*
O=C(c1ccc(-c2cccc(C(F)(F)F)c2)o1)N1CCOCC1	6	-18	2	86*
S=C(NCc1ccc(Cl)cc1)Nc1ccc(Cl)cc1Cl	5	-3	1	?
N/C(=N\OC(=O)c1ccc(Cl)cc1)c1nonc1N	16	-1	1	81*
Cc1ccc(S(=O)(=O)N(C)c2ccc(C)c([N+](=O)[O-])c2)cc1	29	80*	2	-6
CCCCC(=O)Nc1nc2c(s1)COc1ccccc1-2	7	25	0	121*
CCN1C(=S)SC(=O)C1=C1C=C(C)N(Cc2ccco2)C(C)=C1	-6	20	59*	-1
CSc1nn(Cc2cccc(Cl)c2)c(N(C(C)=O)C(C)=O)c1S(=O)(=O)c1ccccc1	7	nt	1	nt
Fc1ccc(CNC(=S)Nc2ccc(Cl)cc2Cl)cc1	16	-19	2	88*
O=C(N/N=C/C=C/c1ccccc1)c1ccccn1	-5	-3	1	97*
Cc1ccccc1NC(=O)c1cc2ccccc2o1	12	8	0	?
NC(=O)CCC(=O)N1CCCC(C(=O)c2ccc(C(F)(F)F)cc2)C1 (centres undefined)	-12	13	0	6
CN1CCN(C(c2ccccc2)c2nnnn2C(C)(C)C)CC1 (centres undefined)	nt	nt	-1	nt
CC(C)Sc1ccc(C(=O)Nc2ccc(F)cc2F)cn1	-11	-21	2	85*
COc1ccc(S(=O)(=O)NCCc2sc(-c3cccnc3)nc2C)c(F)c1	-15	nt	3	nt
CCOC(=O)N1CCc2c(sc3c2c(=O)n(-c2ccccc2C(F)(F)F)c(=O)n3Cc2ccccc2C)C1	-10	nt	2	nt
CC[C@]1(O)C[C@H]2CN(CCc3c([nH]c4ccccc34)[C@@](C(=O)OC)(c3cc4c(cc3OC)N(C=O)[C@H]3[C@@](O)(C(=O)OC)[C@H](OC(C)=O)[C@]5(CC)C=CCN6CC[C@]43[C@@H]65)C2)C1	nt	nt	-1	nt
CC(C)(C)c1ccc(OCCNC(=O)Cc2ccc(F)cc2)cc1	-13	9	0	91*
Cc1ccccc1N(CC(=O)NC1CCCC1)C(=O)c1oc(C(C)(C)C)cc1C	-16	-23	70*	-4
COc1cc(OC)c(-c2noc(C(=O)OC(C)(C)C)c2C(=O)OC(C)(C)C)c(OC)c1	-19	6	1	?
COc1cccc(Nc2ncnc3c2cnn3-c2cccc(C)c2)c1	10	-24	0	23
CC(=O)N1CCN(c2ccc(NC(=O)c3cccc(Cl)c3Cl)cc2)CC1	-16	-58	0	3
SMILES	TRPML1 blocker	TRPV1 PAM	TRPML1 agonist	TRPV1 agonist
O=C(Nc1ccccn1)c1cccc(S(=O)(=O)N2CCOCC2)c1	80	9	0	9
CC1=CC(C)(C)N(C(=O)CN2C(=O)c3ccccc3C2=O)c2ccc(C)cc21	-5	-9	61*	-1
CN(C)c1ccc(/C=C/c2ccc3ccccc3[n+]2[O-])cc1	nt	nt	107*	nt
O=C(CCc1ccccc1)N1CCCC(Nc2ccc(F)cc2)C1 (centres undefined)	29	16	0	87*
Cc1nc(Nc2cccc(Cl)c2)c2oc3ccccc3c2n1	5	14	1	86*
Cc1c(N=c2scc(-c3ccccc3)n2C)c(=O)n(-c2ccccc2)n1C	-7	95*	0	5
COc1ccc(OC)c(C(c2nnnn2CCc2ccccc2)N2CCN(c3ccccc3)CC2)c1 (centres undefined)	-11	-2	51*	22
CC(C)c1ccc(NC2CCCN(C(=O)c3ccnc(Cl)c3)C2)cc1 (centres undefined)	13	-12	0	91*
Cc1cccc(S(=O)(=O)Nc2cc(Cl)ccc2N2CCOCC2)c1	-16	nt	72*	nt
Cc1ccccc1CSCC(=O)NC1CCCC1	34	-11	-1	18
CCCCCCCCCCCCCCCC[n+]1ccc(/C=C/c2c(C)[nH]c3ccccc23)cc1	nt	nt	5	nt

Source: PubChem (National Center for Advancing Translational Sciences (NCATS))
